Cruzain inh noDet: qHTS Assay for Promiscuous and Specific Inhibitors of Cruzain (without detergent) | Cruzipain (Trypanosoma cruzi), P25779 | purified cruzain, Z-FR-AMC fluorescence, no detergent | Potency, µM, without a hit: max response, negative = inhibition, most hits filed as inhibitors | hit rate 2.3% among 200,000 | AID 1476, 2009;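 note: plate controls were enzyme without inhibitor for no effect and buffer without enzyme for full effect; nearly all actives have a fitted effect of over 40% in size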
Target sequence (P25779 123-467 limits assumed): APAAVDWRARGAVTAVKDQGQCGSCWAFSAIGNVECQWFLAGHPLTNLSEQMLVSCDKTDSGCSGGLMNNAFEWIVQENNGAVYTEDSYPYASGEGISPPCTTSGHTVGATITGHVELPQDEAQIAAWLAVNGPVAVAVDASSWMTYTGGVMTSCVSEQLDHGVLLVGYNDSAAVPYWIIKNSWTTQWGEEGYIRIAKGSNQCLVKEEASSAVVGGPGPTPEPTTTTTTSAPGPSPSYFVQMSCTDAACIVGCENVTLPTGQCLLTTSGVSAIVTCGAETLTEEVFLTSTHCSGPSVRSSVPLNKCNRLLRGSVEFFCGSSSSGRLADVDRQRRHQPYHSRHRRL
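Purified cruzain at 1.5 nM, pre-incubated 15 min with compound at room temperature in 100 mM sodium acetate pH 5.5, 5 mM DTT, 0.00005% Triton X-100. Reaction started with 2 uM Z-FR-AMC; AMC fluorescence increase over 60 s gives rate.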
Cruzain Triton: qHTS Assay for Promiscuous and Specific Inhibitors of Cruzain (with detergent); Cruzipain (Trypanosoma cruzi), P25779; purified cruzain, Z-FR-AMC fluorescence, 0.01% Triton; Potency, µM, for inactives: max response, negative = inhibition, usual class: inhibitors; hit rate 0.43% among 200,000;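 note: plate controls were neutral wells for no effect and buffer without enzyme for full effect; nearly all actives have a fitted effect of over 40% in size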
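Cruzain (1.5 nM) preincubated 15 min at RT with compound in 100 mM sodium acetate pH 5.5, 5 mM DTT, 0.01% Triton X-100. Reaction started with 2 uM Z-FR-AMC; AMC fluorescence (ex 360/em 450 nm) change over 60 s gave rate.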
* hit, by the source's call; u = inconclusive. A selection: hits, their analogues and other compounds. The true share with any hit is near 2.6%. Calls come from the whole dose curve; as a rule, active = well fitted curve in the direction sought with a large enough effect; inconclusive = small, poorly fitted or top-dose-only effect, or another doubt; inactive = no such curve, though single readings can be large; an effect the other way counts as inactive or inconclusive. Potency is the fitted concentration of half-maximal effect.

SMILES | Cruzain inh noDet | Cruzain Triton
Cc1ccc2occ(CC(=O)Nc3c(C(=O)Nc4ccc(Cl)cc4)oc4ccccc34)c2c1 | 10µM* | -2%
CCN(CC)c1ccc(NC(=O)C2CCN(c3nnc(-n4cccc4)s3)CC2)c(C)c1 | 10% | -4%
Cc1ccc(NC(=O)N(Cc2cccs2)Cc2cc3cc4c(cc3[nH]c2=O)OCO4)cc1 | u | 0%
CCCCCCNC(=O)C(C#N)c1nc2ccccc2nc1N1CCCC1 (configuration not stated) | -16% | -9%
CCOc1ccc2nc(NC(=O)CSc3nc4ccccc4c(=O)n3Cc3ccco3)sc2c1 | 7.9µM* | 2%
CCc1cc2cc3c(cc2nc1SCC(=O)Nc1nccs1)OCO3 | 20µM* | 1%
Cc1ccc(CNS(=O)(=O)c2ccc3[nH]c4c(c3c2)CCCCC4)cc1 | -11% | -20%
CC1=NN(C(N)=S)C(=O)C1N=Nc1ccc(C)cc1C (configuration not stated) | u | -17%
Cc1ccc(NC(=O)Cn2c(=O)n(Cc3nc(-c4ccccc4)no3)c(=O)c3ccccc32)cc1C | -21% | -3%
CC(C)CNS(=O)(=O)c1cc(C(=O)OCC(=O)c2ccc3c(c2)OCCO3)c(Cl)cc1Cl | u | -2%
CCOC(=O)c1cc(-c2ccccc2)n(-c2cccc(C(=O)Nc3cccc(SC)c3)c2)c1C | 10µM* | 1%
COc1ccc(-n2nc3cc(C)c(NC(=S)NC(=O)c4ccccc4C)cc3n2)cc1 | 13µM* | -3%
O=[N+]([O-])c1ccc2c(c1)Cc1cc(N=Cc3ccc4c(c3)OCO4)ccc1-2 | -3% | -1%
COc1ccc(CCNC(=O)c2ccc3c(c2)CCN3S(=O)(=O)c2ccccc2)cc1OC | u | -2%
CCc1cccc(-n2c(=O)c3cccnc3n2CC(=O)Nc2ccc(OC)c(Cl)c2)c1 | 25µM* | -1%
COC(=O)c1c(NC(=O)c2ccc(S(=O)(=O)N3CCCCC3)cc2)sc2c1CCN(C)C2 | -3% | -4%
C1CCN(c2nc(N3CCCCC3)nc(N3CCNCC3)n2)CC1 | 6% | 4%
Cc1nn(-c2ccccc2)c(N2CCCCC2)c1/C=N/O | -9% | 1%
O=C(Nc1ccc(Cl)cc1F)c1ccc(COc2c(F)c(F)c(F)c(F)c2F)o1 | u | 20µM*
O=C(Nc1ccc(Cl)cc1F)c1oc(=O)c2ccccc2c1-c1ccccc1 | 18% | -6%
COc1ccc2c(Sc3ccc(C)cc3)c(C(=O)NCCc3ccccc3)[nH]c2c1 | 16µM* | -3%
O=S(=O)(Nc1cccc(-c2ccc(N3CCCC3)nn2)c1)c1ccc(F)c(C(F)(F)F)c1 | -8% | -10%
C[N+](C)(C)c1ncnc2c1ncn2[C@@H]1C[C@H](O)[C@@H](CO)O1 | 11% | 6%
Cc1cc(Cl)nc(NC(=O)CSc2ccc(Cl)cc2)n1 | -1% | -6%
CC(=O)Nc1ccc(NC(=O)c2cc(-c3ccc4c(c3)OCCO4)on2)cc1 | -8% | 0%
SMILES | Cruzain inh noDet | Cruzain Triton
CCSc1nc2c([nH]c3ccccc32)c(=O)n1C | 13µM* | 4%
Cc1ccccc1OCCn1c(CCNC(=O)C(C)(C)C)nc2ccccc21 | u | -3%
Clc1ccccc1-c1nnc2sc(-c3ccc(Br)o3)nn12 | -13% | -5%
Cc1cc(-c2nnc3n2N=C(c2ccc(-c4ccccc4)cc2)CS3)n[nH]1 | 25µM* | -10%
Cc1ccc(-c2cc3nc(-c4ccc(Br)cc4)cc(N)n3n2)cc1 | 32µM* | 5%
CCOC(=O)N1CCN(C(=O)CS(=O)(=O)c2cn(Cc3ccccc3Cl)c3ccccc23)CC1 | u | 3%
CNC(=S)N/N=C/c1cc(C)n(-c2ccc(Cl)c(Cl)c2)c1C | 32µM* | -9%
CNC(=S)N/N=C/c1cccc(OCc2ccccc2F)c1 | u | -10%
Cc1cccc(N(CC(=O)NCCc2ccccc2)S(=O)(=O)c2ccccc2)c1C | 8% | -7%
Cc1oc(/N=C/c2ccccc2O)c(C#N)c1C | 3% | 2%
COc1ccc(C=O)cc1OC | -2% | 5%
Clc1ccccc1Cn1nnc2c(N3CCCC3)ncnc21 | -15% | -5%
Cc1ccc2nc(-c3ccc(NC(=O)COC(=O)c4cncc(Br)c4)cc3)sc2c1 | 6.3µM* | -2%
CCOC(=O)c1cccc(NC(=O)c2ccc3c(Cl)c4c(nc3c2)CCC4)c1 | -4% | 1%
COc1ccc(CNC(=O)c2cc(-c3cccs3)nc3ccccc23)c(OC)c1 | -2% | -11%
C[C@H]1COc2c(N3CCN(C)CC3)c(F)cc3c(=O)c(C(=O)NCc4ccco4)cn1c23 | -6% | 2%
CC(C)CN(CC(C)C)S(=O)(=O)c1ccc(C(=O)Nc2sc3c(c2C(N)=O)CC(C)(C)NC3(C)C)cc1 | 29% | -7%
CCOc1cc(C(=O)NCCc2csc3nc(-c4ccccc4F)nn23)cc(OCC)c1OCC | 2% | -1%
CC(=O)O[C@H]1C[C@@]2(C)[C@H](C[C@@H](O)[C@H]3[C@@]4(C)CC[C@@H](O)[C@@H](C)[C@H]4CC[C@@]32C)C1=C(CCC=C(C)C)C(=O)O | u | -7%
COc1ccc(/C=C2/C(=O)N(c3nc4ccccc4s3)N=C2CSc2ccc(Cl)cc2)cc1 | 3.2µM* | -8%
CC(=O)c1ccc(NC(=O)CCCN2C(=O)/C(=C/C(C)=C/c3ccccc3)SC2=S)cc1 | 32µM* | -9%
CN1C(=O)N(C)C2=NNC=NC2(O)C1=O (configuration not stated) | -3% | -6%
O=P(O)(O)CCP(=O)(O)O | 2% | 2%
O=C(Nc1ccc(Cl)cc1)Nc1nc(-c2sccc2Br)cs1 | 10µM* | 6%
Cc1c(/C=N/NC(=O)CNc2ccccc2)c2ccccn2c1C(=O)c1ccc(Cl)cc1 | u | -4%
SMILES | Cruzain inh noDet | Cruzain Triton
CC(C)c1ccccc1NC(=O)CN(c1ccccc1)S(=O)(=O)N(C)C | 11% | -2%
NCCNS(=O)(=O)c1ccc(N)cc1 | -7% | 0%
O=C(N/N=C\C=C\c1ccc2c(c1)OCO2)C1COc2cc3ccccc3cc2O1 (configuration not stated) | 25µM* | -7%
Cc1cc(C(=O)CN2C(=O)NC3(CCCCC3C)C2=O)c(C)n1Cc1cccs1 (configuration not stated) | 32µM* | -4%
COc1ccc(C(=O)NCCc2nc3ccccc3[nH]2)cc1 | -15% | 13µM*
CC(C)OC(=O)C(C(=O)C(F)(F)F)c1cc(NS(=O)(=O)c2ccc3c4c(cccc24)C(=O)N3)ccc1O (configuration not stated) | 8% | -15%
Cc1ccc2nc(/C(C#N)=C/c3ccc(-c4ccc(F)cc4F)o3)[nH]c2c1 | 10µM* | -12%
CC(C)(C)C(=O)NCCc1nc2ccccc2n1CCCCOc1ccc(Cl)cc1 | u | -12%
CC(C)(C)C1CCc2onc(C(=O)Nc3cccc(O)c3)c2C1 (configuration not stated) | 5% | 0%
NC(=[SH+])N=N/C=C1/C=CC=CN1.O=S(=O)(O)O.[Fe] | 3% | -2%
COc1ccc(NS(=O)(=O)c2ccc(N3CCCCS3(=O)=O)cc2)cc1Cl | -1% | -6%
Cc1cccc2c1-c1sc(C(=O)NCCc3ccc(Cl)cc3)cc1CO2 | 25µM* | -5%
O=C(c1cccc([N+](=O)[O-])c1)N1CCN(c2ccc(Cl)cc2)CC1 | -4% | 0%
NS(=O)(=O)c1ccc(N=Nc2cc3ccccc3c(C(=O)O)c2O)cc1 | -8% | -1%
